From PubChem BioAssay (NCI) come the findings set out here.

Compounds without any hit were thinned out: in the full panel of roughly 83,000, 20% have a hit.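 48-hour exposure, single concentration, 96-well plates; percent growth endpoint where 0 means no net growth. Active: below 10.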 Values without a mark were called inactive. The source made the active and inactive calls.

Some test systems named below: NCI-H23 lung; NCI-H226 lung; NCI-H322M lung; HOP-62 NSCLC; NCI-H460 lung; HOP-92 NSCLC; NCI-H522 lung; A549/ATCC NSCLC; 786-0 renal; COLO 205 colon; DU-145 prostate; K-562 leukemia; MALME-3M melanoma; MDA-MB-231 breast; RXF 393 renal; SF-268 CNS; SF-295 CNS; SF-539 CNS; UACC-257 melanoma; M14 melanoma.
Test in all cases: NCI-60 one-dose screen, 48 h (100 = growth as untreated, 0 = no growth, -100 = all killed)
Common to all, as to conditions: 10 µM unless noted

With `Cc1cc(N(CCCNc2ccnc3cc(Cl)ccc23)Cc2ccco2)nc(N2CCN(C)CC2)n1`, the growth is 66% in the experiment with NCI-H23 lung; 88.3% with NCI-H226 lung; 64.2% in the experiment on NCI-H322M lung; 48.2% in the experiment on HOP-62 NSCLC; 28.4% with NCI-H460 lung; 79.9% in the experiment on HOP-92 NSCLC. Further, the growth with NCI-H522 lung was 82.1%; in the experiment with A549/ATCC NSCLC it was 45%; in the experiment on 786-0 renal, 59%; in the experiment with COLO 205 colon it was -21.2% (active); in the experiment on DU-145 prostate, 55.6%; in the experiment with K-562 leukemia, 12.9%. Further, the growth with MALME-3M melanoma is -49.6% (active); in the experiment with MDA-MB-231 breast, 14.4%; with RXF 393 renal, 35.9%; with SF-268 CNS, 56.1%; in the experiment with SF-295 CNS it was 57.1%; with SF-539 CNS, -62.9% (active). In addition, the growth in the experiment on UACC-257 melanoma is -63.2% (active); in the experiment on M14 melanoma, -82.5% (active).
In the case of `CN1CCN(c2ccc3nc(-c4[nH]ncc4Nc4ncnc5c4OCCCN5)[nH]c3c2)CC1`, the growth in the experiment on NCI-H23 lung was -53.9% (active); in the experiment with NCI-H226 lung, -76.4% (active); in the experiment with NCI-H322M lung, -67.3% (active); with HOP-62 NSCLC, -48.4% (active); in the experiment on NCI-H460 lung it was -69.8% (active); with HOP-92 NSCLC, -29.3% (active). The growth with NCI-H522 lung is -26.2% (active); in the experiment on A549/ATCC NSCLC, -63% (active); in the experiment with 786-0 renal it was -59.3% (active); with COLO 205 colon, -72.5% (active); in the experiment with DU-145 prostate, -27.6% (active); in the experiment with K-562 leukemia, 7.54% (active). For the same compound, the growth with MALME-3M melanoma was -76.1% (active); in the experiment on MDA-MB-231 breast it was -37.8% (active); with RXF 393 renal, -89.3% (active); in the experiment with SF-268 CNS it was -51% (active); with SF-295 CNS, -90.4% (active); in the experiment with SF-539 CNS it was -86.7% (active). The growth in the experiment on UACC-257 melanoma is -20.5% (active); in the experiment on M14 melanoma it was -74.9% (active).
As for `CCC(CC)C(=O)OC(C)COc1ccc(C(C)(C)C)cc1` (stereo not given), the growth with NCI-H23 lung is 105%; in the experiment on NCI-H226 lung, 100%; in the experiment with NCI-H322M lung, 109%; with HOP-62 NSCLC, 103%; in the experiment with NCI-H460 lung, 106%; in the experiment on HOP-92 NSCLC, 92.6%. Further, the growth in the experiment with NCI-H522 lung was 70.5%; in the experiment with A549/ATCC NSCLC, 69.2%; in the experiment with 786-0 renal, 97.4%; in the experiment on COLO 205 colon, 124%; in the experiment with DU-145 prostate, 106%; with K-562 leukemia, 87%. For the same compound, the growth in the experiment with MALME-3M melanoma is 94.5%; with MDA-MB-231 breast, 108%; in the experiment on RXF 393 renal it was 113%; with SF-268 CNS it was 99.1%; in the experiment with SF-295 CNS, 106%; with SF-539 CNS it was 109%. The growth in the experiment with UACC-257 melanoma is 66.7%; in the experiment on M14 melanoma, 96%.
Take `CC(C)(C)c1nc(-c2ccc(O)c(O)c2)cs1`: the growth in the experiment with NCI-H23 lung was 68.8%; in the experiment on NCI-H226 lung, 93.7%; in the experiment with NCI-H322M lung, 93.2%; in the experiment with HOP-62 NSCLC, 66.7%; in the experiment with NCI-H460 lung it was 33.1%; with HOP-92 NSCLC, 61.3%. Further, the growth in the experiment on NCI-H522 lung is 21%; in the experiment on A549/ATCC NSCLC it was 55.7%; in the experiment with 786-0 renal, 77.5%; in the experiment with COLO 205 colon, 92.6%; with DU-145 prostate it was 66.3%; in the experiment on K-562 leukemia it was 50%. In addition, the growth is 86.8% with MALME-3M melanoma; 54.3% in the experiment on MDA-MB-231 breast; 72% in the experiment on RXF 393 renal; 67.1% with SF-268 CNS; 61.6% with SF-295 CNS; 57.7% in the experiment on SF-539 CNS. The growth with UACC-257 melanoma is 76.2%; with M14 melanoma, 43.2%.
With `CCCCC[C@H]1C/C=C2/C(=O)C(Cl)=C[C@@H]2C/C=C\CCCC(=O)O[C@@H](CCCCC)C/C=C2/C(=O)C(Cl)=C[C@@H]2C/C=C\CCCC(=O)O1`, the growth is -24.7% (active) in the experiment on NCI-H23 lung; -34.3% (active) in the experiment on NCI-H226 lung; -31.2% (active) with NCI-H322M lung; -52.8% (active) in the experiment on HOP-62 NSCLC; -27.2% (active) with NCI-H460 lung; -63.4% (active) with HOP-92 NSCLC. Moreover, the growth in the experiment on NCI-H522 lung was -67.3% (active); with A549/ATCC NSCLC, -51.4% (active); in the experiment with 786-0 renal, -66.9% (active); with COLO 205 colon, -76.4% (active); with DU-145 prostate it was -31.4% (active); in the experiment on K-562 leukemia, 0.851% (active). Moreover, the growth was -14.1% (active) in the experiment with MALME-3M melanoma; -29.9% (active) in the experiment on MDA-MB-231 breast; -87.5% (active) in the experiment on RXF 393 renal; 1.58% (active) in the experiment on SF-268 CNS; -27.3% (active) with SF-295 CNS; -11.3% (active) in the experiment with SF-539 CNS. Also, the values for the growth in the experiment on UACC-257 melanoma and in the experiment on M14 melanoma were -63.5% (active) and -61.5% (active), respectively.
As to `CC(C)(C)c1ccc(OCCCCCCCN2CCNCC2)cc1`, the growth with NCI-H23 lung is 51.9%; with NCI-H226 lung it was 70.3%; in the experiment on NCI-H322M lung it was 53.6%; in the experiment with HOP-62 NSCLC, 54%; in the experiment with NCI-H460 lung, -14.9% (active); with HOP-92 NSCLC, 33.3%. In addition, the growth is 72.9% in the experiment on NCI-H522 lung; 44.9% with A549/ATCC NSCLC; 23.9% in the experiment on 786-0 renal; -60.9% (active) in the experiment on COLO 205 colon; 45.6% with DU-145 prostate; 0.406% (active) in the experiment on K-562 leukemia. Besides, the growth in the experiment with MALME-3M melanoma was -50.4% (active); in the experiment with MDA-MB-231 breast, 19.3%; in the experiment with RXF 393 renal, 28.2%; in the experiment with SF-268 CNS, 59.5%; in the experiment with SF-295 CNS, 17.3%; in the experiment on SF-539 CNS, 67.3%. In addition, the growth in the experiment with UACC-257 melanoma was 48.2%; in the experiment with M14 melanoma, 45.2%.
As for `Cc1cc(N=O)cc(C(C)(C)C)c1O`, the growth with NCI-H23 lung was 97%; in the experiment with NCI-H226 lung it was 85.8%; in the experiment on NCI-H322M lung it was 95.6%; in the experiment with HOP-62 NSCLC, 90%; in the experiment on NCI-H460 lung it was 101%; in the experiment on HOP-92 NSCLC, 73%. For the same compound, the growth in the experiment on NCI-H522 lung is 90.2%; with A549/ATCC NSCLC, 73.5%; in the experiment with 786-0 renal it was 103%; with COLO 205 colon, 92.3%; in the experiment on DU-145 prostate, 103%; with K-562 leukemia, 98.2%. The growth in the experiment with MALME-3M melanoma was 88.4%; in the experiment with MDA-MB-231 breast it was 95.1%; with RXF 393 renal, 105%; with SF-268 CNS, 100%; in the experiment with SF-295 CNS it was 99%; in the experiment with SF-539 CNS, 103%. Moreover, the growth in the experiment with UACC-257 melanoma was 75.1%; in the experiment on M14 melanoma, 92.2%.
